# Results filed as inconclusive are left out. Entries that show only a call come without a potency. Activity calls are given as the source filed them. Unless noted, calls come from the whole dose curve.
# Key:
# [1] = Confirmatory qHTS to identify inhibitors of SARS-CoV-2 cell entry (AID 1645844); note: nearly all actives have a fitted effect of over 45% in size
# Outline: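 HEK293-ACE2 cells (Expi293F stably expressing human ACE2) were pretreated with compounds for 1 hr at 37C, then infected with MLV-based particles carrying Wuhan-Hu-1 spike (C-terminal 19-aa truncation). Luciferase luminescence read after 48 hr; normalized to spike PP (100%) and bald PP (0%).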
# [2] = Cytotoxicity counterscreen for inhibitors of SARS-CoV-2 cell entry (AID 1645845); note: nearly all actives have a fitted effect of over 50% in size
# Outline: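 Expi293F/hACE2 cells seeded overnight; cpd pin-transferred in DMSO, 1 h preincubation, + media, 48 h 37 C 5% CO2; ATPLite 1step luminescence; normalized to cells and no cells.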
# [3] = Primary qHTS to identify inhibitors of SARS-CoV-2 cell entry (AID 1645846); settings: activity change, negative = inhibition: at 57.1 µM (top of the series) unless noted; note: nearly all actives have a fitted effect of over 45% in size
# Outline: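 Data are normalized to wells receiving SARS-CoV-2-S pseudoparticles and those given bald particles. Entry signal was luciferase luminescence in stable hACE2 Expi293F cells, 48 hr post-infection, after 1 hr compound pretreatment.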
# [4] = VSVG counterscreen qHTS to identify inhibitors of SARS-CoV-2 cell entry (AID 1645847); note: nearly all actives have a fitted effect of over 65% in size
# Outline: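 Counterscreen using VSV-G (not spike) pseudotyped MLV particles on ACE2-expressing Expi293F cells after 1 h compound preincubation; infection ran 48 h at 37 °C. Data normalized to VSV-G PP and bald-PP wells.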
# CRL-7250 = normal cell line; test: qHTS assay to identify novel small-molecules to repurpose for Merkel cell carcinoma treatment (AID 1296009; active = well fitted inhibition curve with a large enough effect; note: nearly all actives have a fitted effect of over 60% in size); settings: MCC and control cell lines, CellTiter-Glo viability, 72 h; series mostly up to 92 µM
# Outline: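 Cells exposed to NPC (8-point) and MIPE (11-point) compound dilutions for 72 hr at 37 degree celsius; viability read by CellTiter-Glo luminescence, normalized to no-cell and DMSO in-plate controls.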
# [5] = Primary qHTS for inhibitors of SARS-S pseudo-typed particle cell entry (AID 1479145); note: nearly all actives have a fitted effect of over 45% in size
# [6] = Primary qHTS for Huh7 cytotoxicity: counterscreen for inhibitors of MERS-S pseudotyped particle cell entry (AID 1479147); settings: outcome: dose series up to 57.1 µM unless noted
# [7] = Primary qHTS for Vero E6 cytotoxicity: counterscreen for inhibitors of SARS-S pseudo-typed particle cell entry (AID 1479150); settings: outcome: dose series up to 57.1 µM unless noted
# [8] = Primary qHTS for inhibitors of MERS-S pseudo-typed particle cell entry (AID 1479149); note: nearly all actives have a fitted effect of over 60% in size
# [9] = qHTS for Inhibitors of the Functional Ribonucleoprotein Complex (vRNP) of Lymphocytic Choriomeningitis Arenaviruses (LCMV): Viability assay - alamar blue signal for LCMV Primary Screen (AID 1347085; calls by dose curve; tested in HEK293 reporter line; note: nearly all actives have a fitted effect of over 80% in size; note: potency is the fitted concentration of half-maximal effect)
# [10] = Confirmatory qHTS for VERO E6 Cytotoxicity Assay: Counterscreen for SARS-CoV-2 CPE Assay (AID 1508605); note: nearly all actives have a fitted effect of over 60% in size
# [11] = Confirmatory qHTS for activators (rescue) of SARS-CoV-2 Cytopathic Effect (CPE) (AID 1508606); note: nearly all actives have a fitted effect of over 70% in size
# [12] = qHTS for Inhibitors of the Functional Ribonucleoprotein Complex (vRNP) of Lassa (LASV) Arenavirus: Viability assay - alamar blue signal for LASV Primary Screen (AID 1347083; calls by dose curve; tested in HEK293 reporter line; note: potency is the fitted concentration of half-maximal effect; nearly all actives have a fitted effect of over 80% in size)
smiles,measurement,setting,value
CC[C@@](C)(Nc1ccnc(-c2c[nH]c3ncccc23)n1)C(=O)NCC(F)(F)F,Potency,[1],inactive
same,Potency,[2],inactive
same,"activity change, negative = inhibition",[3],-38.3%
same,Potency,[4],inactive
same,Potency,CRL-7250,inactive
C[C@]12CC[C@@H]3c4ccc(OC(=O)c5ccccc5)cc4CC[C@H]3[C@@H]1CC[C@@H]2O,Potency,[5],inactive
same,outcome,[6],inactive
same,outcome,[7],inactive
same,Potency,[2],inactive
same,"activity change, negative = inhibition",[3],-3.2%
same,Potency,CRL-7250,inactive
CC1(C)OC(=O)C(OCC2CC2)=C1c1ccc(S(C)(=O)=O)cc1,outcome,[6],inactive
same,Potency,[8],inactive
same,outcome,[7],inactive
same,Potency,[2],inactive
same,Potency,CRL-7250,inactive
O=C(Nc1ccccc1)Nc1ccc(-c2ccc(C(=O)[C@H]3CCC[C@H]3C(=O)O)cc2)cc1,Potency,[9],inactive
same,Potency,CRL-7250,inactive
COc1ccc(CN2CCN(CCCSc3cc(C(C)(C)C)c(O)c(C(C)(C)C)c3)CC2)c(OC)c1OC,Potency,[10],inactive
same,outcome,CRL-7250,inactive [at 9.27 µM]
CCC(=O)c1cc(-c2ccc(Cl)cc2)n(-c2ccc(S(N)(=O)=O)cc2)c1C,Potency,[10],inactive
same,Potency,[11],inactive
same,Potency,CRL-7250,inactive
O=c1[nH]c2ccccc2n1CCN1CCN(c2cccc(C(F)(F)F)c2)CC1,outcome,[6],inactive
same,outcome,[7],inactive
same,Potency,[2],inactive
same,Potency,CRL-7250,inactive
O=C1NC(=O)/C(=C/c2cccc(C(F)(F)F)c2)S1,Potency,[10],inactive
same,Potency,CRL-7250,inactive
CC1(C)Cc2c(sc(NC(=S)NC(=O)c3ccccc3)c2C(=O)O)CO1,Potency,[12],21.7 µM (active)
same,Potency,[9],38.5 µM (active)
same,Potency,[2],inactive
same,Potency,[3],inactive
same,Potency,CRL-7250,inactive
CCC(=O)NS(=O)(=O)c1ccc(-c2c(-c3ccccc3)noc2C)cc1,Potency,[5],inactive
same,outcome,[6],inactive
same,Potency,[8],inactive
same,outcome,[7],inactive
same,Potency,[2],inactive
same,Potency,CRL-7250,inactive
COC(=O)N(C)c1c(N)nc(-c2nn(Cc3ccccc3F)c3ncccc23)nc1N,Potency,[5],inactive
same,outcome,[6],inactive
same,Potency,[8],inactive
same,outcome,[7],inactive
same,Potency,[2],inactive
same,Potency,[3],inactive
same,Potency,CRL-7250,inactive
CN(C)CCOc1cc(-c2cn[nH]c2)ccc1NC(=O)C1COc2ccccc2O1 (stereo unspecified),Potency,[9],27.3 µM (active)
same,"activity change, negative = inhibition",[3],-42.9%
same,Potency,CRL-7250,inactive
CCCCCCCCCCCC1=C(O)C(=O)C=C(O)C1=O,Potency,[12],4.85 µM (active)
same,Potency,[2],inactive
same,Potency,[3],inactive
same,Potency,CRL-7250,inactive
CN1CC[C@@H](c2c(O)cc(O)c3c(=O)cc(-c4ccc(C(F)(F)F)cc4Cl)oc23)[C@@H]1CO,Potency,[10],inactive
same,Potency,[2],inactive
same,Potency,CRL-7250,inactive
CN(C)S(=O)(=O)c1ccc(NC(=S)N2CCC(C(O)(c3ccccc3)c3ccccc3)CC2)cc1,Potency,[10],inactive
same,Potency,CRL-7250,inactive
C[C@@H]1O[C@@H](O[C@H]2[C@H](OC(=O)[C@]34CCC(C)(C)C[C@H]3C3=CCC5[C@@]6(C)C[C@H](O)[C@H](O[C@@H]7O[C@H](CO)[C@@H](O)[C@H](O)[C@H]7O)[C@@](C)(CO)C6[C@H](O)C[C@@]5(C)[C@]3(C)C[C@H]4O)OC[C@H](O)[C@@H]2O)[C@H](O)[C@H](O)[C@H]1O[C@@H]1OC[C@@H](O)[C@H](O[C@H]2OC[C@](O)(CO)[C@H]2O)[C@H]1O (stereo partly specified),"activity change, negative = cytotoxic",[10],-21.6% [at 3.67 µM] (inactive)
same,outcome,CRL-7250,inactive [at 9.27 µM]

# Reference: PubChem BioAssay (NCATS)
